Reference: PubChem BioAssay AID1159580 (chemical genetic matrix, 2015)
“And” between values parts separate entries of the source, which are not always exact repeats. Equal entries are not always repeated. In all, about 5,500 compounds went through this assay and about 2,000 (36%) were called active. About 18% were inconclusive and are not listed. No stated cut-off is given here; in the data, active means normalized growth mostly below about 0.91 (no sharp cut-off); inconclusive means no clear call, values can overlap the other calls; inactive means mostly above about 0.92. The list shows a part of the results.

Experiment: chemical genetic growth profiling, strain panel (AID 1159580);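 further: tested at 20 µM; growth read once vehicle control cultures reached saturation at 30 °C; 1 = growth at the plate median or of vehicle wells; lower values mean less growth of the strain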
Conditions: S. cerevisiae deletion strains, growth OD

Measured: normalized growth

Nc1ccc(S(=O)(=O)Nc2ccc(Cl)nn2)cc1
inactive: locus YAL013W, strain DEP1, hits give low values 1.01 | locus YAL021C, strain ccr4, hits give low values 0.982 | locus YAL026C, strain drs2, hits give low values 0.996 | locus YAL030W, strain snc1, hits give low values 0.985 | locus YBL061C, strain skt5, hits give low values 0.984 | locus YBR009C, strain hhf1, hits give low values 0.994 | locus YBR021W, strain FUR4, hits give low values 0.977 | locus YBR023C, strain chs3, hits give low values 0.984 | locus YBR171W, strain sec66, hits give low values 0.976 | locus YBR229C, strain ROT2, hits give low values 0.995 | locus YBR231C, strain swc5, hits give low values 0.995 | locus YBR279W, strain paf1, hits give low values 0.998 | locus YCL011C, strain gbp2, hits give low values 0.987 | locus YCL016C, strain dcc1, hits give low values 0.971 | locus YCL029C, strain bik1, hits give low values 0.996 | locus YCL061C, strain MRC1, hits give low values 0.984 | locus YCL069W, strain vba3, hits give low values 0.993 | locus YCR088W, strain abp1, hits give low values 0.987 | locus YDL005C, strain med2, hits give low values 0.996 | locus YDL035C, strain GPR1, hits give low values 1.02 | locus YDL040C, strain nat1, hits give low values 0.992 | locus YDL074C, strain BRE1, hits give low values 0.978 | locus YDL101C, strain DUN1, hits give low values 1.01 | locus YDL134C, strain PPH21, hits give low values 1.01 | locus YDL185W, strain tfp1, hits give low values 1.01 | locus YDL192W, strain arf1, hits give low values 1.01 | locus YDR001C, strain nth1, hits give low values 0.987 | locus YDR069C, strain doa4, hits give low values 0.999 | locus YDR101C, strain arx1, hits give low values 0.961 | locus YDR137W, strain rgp1, hits give low values 0.996 | locus YDR150W, strain NUM1, hits give low values 0.999 | locus YDR159W, strain sac3, hits give low values 1.02 | locus YDR162C, strain NBP2, hits give low values 1.02 | locus YDR195W, strain ref2 0.968 | locus YDR297W, strain sur2, hits give low values 0.993 | locus YDR318W, strain mcm21, hits give low values 1 | locus YDR334W, strain swr1, hits give low values 0.984 | locus YDR335W, strain msn5, hits give low values 0.994 | locus YDR388W, hits give low values 1.01 | locus YDR392W, strain spt3, hits give low values 0.929 | locus YDR502C, strain sam2, hits give low values 1 | locus YEL003W, strain gim4, hits give low values 1 | locus YEL037C, strain rad23, hits give low values 0.991 | locus YEL061C, strain CIN8 (second series), hits give low values 0.992 | locus YEL061C, strain CIN8, hits give low values 1 | locus YER015W, strain faa2, hits give low values 0.973 | locus YER016W, strain bim1, hits give low values 1 | locus YER110C, hits give low values 1.01 | locus YER111C, strain swi4, hits give low values 0.986 | locus YER155C, strain BEM2 (second series), hits give low values 1 | locus YER155C, strain BEM2, hits give low values 0.998 | locus YER167W, strain BCK2, hits give low values 1.01 | locus YFR010W, strain ubp6, hits give low values 0.99 | locus YGL078C, strain dbp3, hits give low values 1 | locus YGL086W, strain mad1, hits give low values 0.988 | locus YGL167C, strain pmr1, hits give low values 0.983 | locus YGL173C, strain kem1, hits give low values 0.99 | locus YGL227W, strain vid30, hits give low values 0.979 | locus YGL240W, strain doc1, hits give low values 0.992 | locus YGL248W, strain PDE1, hits give low values 0.999 | locus YGL253W, strain hxk2, hits give low values 1 | locus YGR135W, strain pre9, hits give low values 1.06 | locus YGR252W, strain gcn5, hits give low values 1.04 | locus YHR013C, strain ard1, hits give low values 0.965 | locus YHR027C, strain rpn1, hits give low values 0.995 | locus YHR030C, strain SLT2, hits give low values 1 and 0.995 | locus YHR079C, strain IRE1 (second series), hits give low values 1.01 | locus YHR079C, strain IRE1, hits give low values 0.989 | locus YHR094C, strain hxt1, hits give low values 1.01 | locus YHR129C, strain ARP1, hits give low values 1.01 | locus YHR142W, strain chs7, hits give low values 0.994 | locus YHR200W, strain rpn10, hits give low values 1 | locus YIL066C, strain RNR3, hits give low values 0.992 | locus YIL073C, strain SPO22, hits give low values 1.07 | locus YIL125W, strain kgd1, hits give low values 0.994 | locus YIR030C, strain dcg1, hits give low values 1.01 | locus YJL092W, strain hpr5, hits give low values 0.983 | locus YJL095W, strain BCK1 (second series), hits give low values 0.988 | locus YJL095W, strain BCK1, hits give low values 1.01 and 0.984 | locus YJL115W, strain asf1, hits give low values 0.991 | locus YJL129C, strain trk1, hits give low values 1.01 | locus YJL134W, strain LCB3, hits give low values 1.01 | locus YJL154C, strain vps35, hits give low values 0.986 | locus YJL164C, strain tpk1, hits give low values 0.985 | locus YJL166W, strain qcr8, hits give low values 0.984 | locus YJL168C, strain set2, hits give low values 1 | locus YJL187C, strain SWE1 (second series), hits give low values 0.992 | locus YJL187C, strain SWE1, hits give low values 0.986
